Test results from PubChem BioAssay AID1851 (National Center for Advancing Translational Sciences (NCATS), 2009).
“And” between values parts separate entries of the source, which are not always exact repeats. Equal entries are not always repeated. Hit rate of the full screen: of about 16,000 compounds, about 2,600 (16%) were called active. Another 20% or so got no clear call; they are omitted. Calls come from the whole dose curve; as a rule, active = well fitted curve in the direction sought with a large enough effect; inconclusive = small, poorly fitted or top-dose-only effect, or effect the other way; inactive = no such curve, though single readings can be large or run the other way. Not all results are given here. A structure can be active in one record and inactive in another.

biological target: Cytochrome P450 2D6 (Homo sapiens) (UniProt P10635); assay: Cytochrome panel assay with activity outcomes; details: recombinant CYP, pro-luciferin dealkylation, luminescence, p450-cyp2d6; series mostly up to 57.1 µM
Sequence (P10635 whole entry, looked up): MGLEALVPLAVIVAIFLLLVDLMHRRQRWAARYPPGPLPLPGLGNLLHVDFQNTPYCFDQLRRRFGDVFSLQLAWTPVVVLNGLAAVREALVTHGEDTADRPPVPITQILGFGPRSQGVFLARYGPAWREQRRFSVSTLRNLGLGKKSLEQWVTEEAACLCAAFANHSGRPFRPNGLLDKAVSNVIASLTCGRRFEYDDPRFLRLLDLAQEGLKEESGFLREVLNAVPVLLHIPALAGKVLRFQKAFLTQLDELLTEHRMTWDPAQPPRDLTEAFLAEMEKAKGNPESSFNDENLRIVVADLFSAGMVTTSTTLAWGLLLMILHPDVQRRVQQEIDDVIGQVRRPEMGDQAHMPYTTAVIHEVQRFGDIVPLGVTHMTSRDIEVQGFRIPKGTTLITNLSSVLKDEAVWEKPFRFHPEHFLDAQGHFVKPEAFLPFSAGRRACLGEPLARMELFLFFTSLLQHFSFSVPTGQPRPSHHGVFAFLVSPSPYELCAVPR
% is set by controls: 0 for no effect and ±100 for the full control effect.

Row | SMILES | AC50 | activity, negative = inhibition
1 | Cc1cc(=O)c2ccccc2[nH]1 | inactive | 
2 | COc1cccc(C2C3=C(CC(C)(C)CC3=O)OC(N)=C2[N+](=O)[O-])c1 (configuration not stated) | inactive | 
3 | Cc1cccc(N(C)C(=S)Oc2ccc3ccccc3c2)c1 |  | -2.27% [at 25.6 µM] (inactive)
4 | NC(=O)C1(NC(=O)[C@@H]2CC3(CC(c4cccc(NC(=O)c5cc([N+](=O)[O-])cc([N+](=O)[O-])c5)c4)=NO3)CN2C(=O)c2ccccc2)CC1 (some centres not stated) | 15.8 µM (active) | 
5 | c1csc(CNc2cc(-c3ccoc3)ncn2)c1 | 15.8 µM (active) | 
6 | c1ccc(CNc2ncncc2-c2ccc3c(c2)OCO3)cc1 | 12.6 µM (active) | 
7 | CCSc1ncc(/C=N/Nc2ccc(F)cc2)n1C | 0.631 µM (active) | 
8 | CC(=O)c1cnc2c(C(=O)O)cnn2c1C | inactive | 
9 | c1ccc2nc(C3=NCCN3)cnc2c1 | inactive | 
10 | CCn1c(C)nc2cc(C(=O)NNS(=O)(=O)c3ccccc3F)ccc21 | inactive | 
11 | c1ccc(CNc2ccnc(-c3ccc4c(c3)OCO4)n2)cc1 | 1.58 µM (active) | 
12 | O=C1N=C(N2CCOCC2)S/C1=C/c1cccs1 | inactive | 
13 | Cc1ccc(Sc2nc(-c3ccccc3)ccc2C#N)cc1 | inactive | 
14 | COc1ccccc1N1CCN(CCCCNC(=O)c2ccc(-c3ccc(C(C)=O)cc3)cc2)CC1 | inactive | 
15 | CCC(Sc1nc(=O)cc(N)n1CCc1ccccc1)C(=O)Nc1ccccc1C#N (configuration not stated) | 15.8 µM (active) | 
16 | CCCCNC(=O)CSc1nc2ccccc2c(=O)n1CCNC(C)=O | inactive | 
17 | Cc1c(C(=O)Nc2cccc(C(F)(F)F)c2)oc2ccc(S(=O)(=O)N3CCOCC3)cc12 | inactive | 
18 | CCCn1c(=O)c2[nH]c(C3CCCC3)nc2n(CCC)c1=O | inactive | 
19 | COc1ccc(Nc2cc(=O)n(C3CCCCC3)c(=O)[nH]2)c(OC)c1 | inactive | 
20 | CCOc1cc(-c2noc(N)c2C#N)cc(OCC)c1OCC | inactive | 
21 | CCc1cc2c(NCc3ccco3)ncnc2s1 | 17.8 µM (active) | 
22 | O=C(CN(Cc1ccco1)C(=O)c1cccc(Cl)c1)Nc1c(Cl)cc(Cl)cc1Cl | 7.08 µM (active) | 
23 | COC(=O)c1ccccc1OCC(=O)N1CCN(c2ccc(OC)cc2)CC1 | inactive | 
24 | Cc1ccc(C2CC(C(F)(F)F)n3nc(C(=O)NCCN4CCOCC4)cc3N2)cc1 (configuration not stated) | inactive | 
25 | O=S(=O)(c1ccccc1)N1CCC2(CCN(c3ncccn3)CC2)CC1 | inactive | 
26 | CO[C@@]12C[C@@H](COC(=O)c3cncc(Br)c3)CN(C)[C@H]1Cc1cn(C)c3cccc2c13 | 39.8 nM (active) and 20 nM (active) | 

Row | SMILES | AC50 | activity, negative = inhibition
27 | O=C1CC(N(O)C2CC(=O)N(Cc3ccccc3)C2=O)C(=O)N1Cc1ccccc1 (configuration not stated) | inactive | 
28 | COc1cccc(C(=O)N(C)c2nnc(-c3ccncc3)s2)c1 | 2 µM (active) | 
29 | CC(C)(C)N(NC(=O)Nc1ccc(Cl)c(Cl)c1)C(=O)c1ccccc1 | 28.2 µM (active) | 
30 | Cc1cc(=O)[nH]c2c1c(C)nn2C1CCOC(C)(C)C1 (configuration not stated) | inactive | 
31 | Cc1noc(C)c1-c1cc(N2CCN(C)CC2)ncn1 | inactive | 
32 | COc1cccc(Cn2c(=O)c(-c3cccc(C#N)c3)nc3cnc(OC)nc32)c1 | inactive | 
33 | O=C(Nc1nnc(CCS(=O)(=O)c2ccc(Br)cc2)s1)c1ccc([N+](=O)[O-])cc1 | inactive | 
34 | COc1ccc(Oc2c(Cl)cnn(-c3ccccc3)c2=O)cc1 | inactive | 
35 | CC(=O)N1CCN(S(=O)(=O)c2ccccc2)C1c1ccccc1 (configuration not stated) | inactive | 
36 | COc1cc(/C=N\Nc2ccc([N+](=O)[O-])cc2)ccc1OCC(=O)Nc1ccc(C)c(C)c1 | inactive | 
37 | Cn1c(=O)c2c(nc(N3CCN(c4ccccn4)CC3)n2Cc2ccccc2Cl)n(C)c1=O | inactive | 
38 | CCCCNc1c(C(=O)OCC)c(C)nc2c1cnn2CC | inactive and 200 nM (active) | 
39 | O=c1c(-c2ccccc2)nc2cncnc2n1-c1ccccc1 | inactive | 
40 | CSCC[C@H](NC(=O)CC(C)(C)C)c1nc2ccccc2[nH]1 | inactive | 
41 | COC(=O)c1ccccc1NC(=O)C1CCN(C(=O)c2ccc(OC)cc2)CC1 | inactive | 
42 | Cc1cc2ccccc2n1CCNC(=O)C1CCCC1 | 12.6 µM (active) | 
43 | Cc1cnc(CNc2cc(-c3cccnc3)ncn2)cn1 | inactive | 
44 | COc1cc(C)c(Br)cc1S(=O)(=O)NCc1ccccc1 | inactive | 
45 | CCC(C)(C)NC(=O)c1ccc2c(c1)N(CC(=O)OC)C(=O)C(C)(C)O2 | inactive | 
46 | O=C(O)c1cc(-c2ccc(-c3ccc(-c4cc(C(=O)O)c5cc(Cl)ccc5n4)cc3)cc2)nc2ccc(Cl)cc12 |  | 16.7% [at 11.4 µM] (inactive)
47 | CC(C)NCCCOc1ccc(Cl)cc1Br | 0.178 µM (active) | 
48 | O=C(O)Cn1c(-c2ccccc2)nc2ccccc21 | inactive | 
49 | Cc1ccc(NC(=S)Nc2ccc(Br)cc2)cc1 | inactive | 
50 | COc1cccc(Nc2ncc3ncc(=O)n(CCC#N)c3n2)c1 | inactive | 
51 | COc1ccc(-c2nc(-c3ccccc3)c(-c3cc([N+](=O)[O-])ccc3C)[nH]2)cc1O | 28.2 µM (active) | 
52 | COC(=O)c1ccc(NC(=O)Cn2nc(-c3ccncc3)nc2SCC(=O)Nc2nccs2)cc1 | 10 µM (active) | 

Row | SMILES | AC50 | activity, negative = inhibition
53 | c1ccc2cc(Sc3ncnc4c3oc3ccccc34)ccc2c1 | inactive | 
54 | COc1ccc(-c2ccc(N)[n+](CCCC(=O)O)n2)cc1 | inactive | 
55 | Nc1ccc(Nc2ccccc2)cc1 | inactive | 
56 | CC(C)NC[C@H](O)c1ccc2ccccc2c1 | 3.16 µM (active) and inactive | 
57 | CCCS(=O)(=O)N1CCCC(C(=O)NCCN2CCOCC2)C1 (configuration not stated) | inactive | 
58 | COC(=O)[C@H](CCSC)NC(=O)NCc1ccccc1F | inactive | 
59 | CCCCNc1cc(=O)oc2ccccc12 | inactive | 
60 | CN1CCN(c2ncncc2-c2ccccc2Cl)CC1 | 12.6 µM (active) | 
61 | O=C(O)CCCCCn1c(SCC(=O)N2CCCC2)nc2ccsc2c1=O | inactive | 
62 | COC(=O)[C@H]1C[C@@H]1[C@H](NC(=O)c1cc(C)on1)c1ccccc1 | inactive | 
63 | Cc1cccc(NC(=S)NC(=O)c2cc(-c3ccccc3)nc3ccccc23)c1 | inactive | 
64 | O=C(Nc1cnn(Cc2ccc(Cl)cc2)c1)c1ccc([N+](=O)[O-])cc1 | inactive | 
65 | Cc1ccnc(NCn2nnc3ccccc32)c1 | inactive | 
66 | Cc1ccc(S(=O)(=O)N[C@H]2COC(=O)C/C=C\[C@H](C)[C@@H](NS(=O)(=O)c3ccc(C)cc3)COC(=O)C/C=C\[C@@H]2C)cc1 |  | 8.84% [at 11.4 µM] (inactive)
67 | CCCC[C@@H]1C[C@H]1C(NC(=O)c1ccc(-c2ccccc2)cc1)c1ccc(-c2ccccc2)cc1 (some centres not stated) | inactive | 
68 | C=CCOc1ccc2cccc(/C=N/NC(=O)c3cc4cc([N+](=O)[O-])ccc4s3)c2c1 | inactive | 
69 | C[N+](C)(CCCCCC[N+](C)(C)CCCN1C(=O)c2cccc3cccc(c23)C1=O)CCCN1C(=O)c2cccc3cccc(c23)C1=O | inactive | 
70 | Cn1c(=O)n(C)c2cc(/C=N/NC(=O)c3ccc(Cl)cc3Cl)ccc21 | inactive | 
71 | CC1Cc2ccccc2N1C(=O)CCN1C(=O)C2C3C=CC(C3)C2C1=O (configuration not stated) | inactive | 
72 | COc1cccc(/C=N/n2nnc3c(cnn3-c3ccccc3)c2=O)c1 | inactive | 
73 | Cn1cc(-c2nc3cnc(Oc4ccccc4)nc3n(C3CC3)c2=O)c2ccccc21 | inactive | 
74 | O=C(NCCc1c[nH]c2ccccc12)[C@H]1C[C@@H]1[C@H](NP(=O)(c1ccccc1)c1ccccc1)c1ccccc1 | inactive | 
75 | COc1cccc2cc3c(=O)oc4ccccc4c3nc12 | inactive | 
76 | Cc1ccc(NC(=O)CC2CS(=O)(=O)CC2CC(=O)Nc2ccc(C)c(C)c2)cc1C (configuration not stated) | inactive | 
77 | Brc1ccccc1OCCOCCOc1cccc2cccnc12 | inactive | 
78 | O=C(O)Cc1ccc(O)c(O)c1 | inactive | 

Row | SMILES | AC50 | activity, negative = inhibition
79 | COc1cc([C@@H](O)CO)ccc1OS(=O)(=O)O | inactive | 
80 | CN(CCO)Cc1ncccc1O |  | -1.69% [at 11.4 µM] (inactive)
81 | Nc1cc(=O)nc(SCC(=O)Nc2cccc3ccccc23)n1CCc1ccccc1 | inactive | 
82 | CCCN(C(=S)Nc1ccccc1)C1CCS(=O)(=O)C1 (configuration not stated) | inactive | 
83 | COc1ccc(/C(C#N)=C/c2c(-c3ccc(Cl)cc3)nc3c(C)cccn23)cc1 | inactive | 
84 | CC(C)Sc1cc(N2CCOCC2)nc(-c2ccc(Cl)cc2)n1 | inactive | 
85 | C=CCn1c(SCC(=O)Nc2c(C)n(C)n(-c3ccccc3)c2=O)nc2sc(C)c(-c3ccccc3)c2c1=O | inactive | 
86 | O=C(c1cccc(C(F)(F)F)c1)N1CCC(O)(CS(=O)(=O)Cc2ccccc2)CC1 | inactive | 
87 | Cc1cccc(-n2nnc3cnn(C)c3c2=O)c1 | inactive | 
88 | O=C(CSC1=NCCS1)N1CCN(c2ccc(Cl)cc2)CC1 | inactive | 
89 | O=C(Cn1cnc([N+](=O)[O-])n1)N/N=C/c1ccccc1O | inactive | 
90 | CC(=O)NCCNc1cc(-c2ccccc2C(F)(F)F)ncn1 | inactive | 
91 | O=C(NCCNC[C@@H](O)COc1ccc(O)cc1)N1CCOCC1 | inactive | 
92 | Cn1c(SC2CCCCC2=O)nnc1-c1ccncc1 (configuration not stated) | inactive | 
93 | Cc1cnc(CNc2ncncc2-c2ccc(C(=O)N(C)C)cc2)cn1 | inactive | 
94 | COc1ncc2nc(-c3ccccc3)c(=O)n(C)c2n1 | inactive | 
95 | Cc1ccc(C(=O)C(OC(=O)CNS(=O)(=O)c2ccccc2)c2ccccc2)cc1 (configuration not stated) | inactive | 
96 | O=C(COc1ccc2ccccc2c1)Nc1ccc(Cc2ccncc2)cc1 | 0.355 µM (active) | 
97 | CC(C)Oc1cccc(-n2c(CCc3c[nH]c4ccc(Br)cc34)nc3ccccc3c2=O)c1 | inactive | 
98 | O=c1[nH][nH]c(C(F)(F)F)c1C=Nc1ccccc1 | inactive | 
99 | Cc1ccc(-c2c(C#N)c(N)n(-c3ccccc3)c(=O)c2C#N)cc1 | inactive | 
100 | CCC[C@@H]1C[C@@]1(CCC)C(NC(=O)c1ccco1)c1ccc(Cl)cc1 (some centres not stated) | 3.98 µM (active) | 
101 | O=C(O)c1ccc(OCc2ccccc2)c(Cl)c1 |  | 4.91% [at 11.4 µM] (inactive)
102 | Cc1noc(C)c1C(=O)N1CCC2(CCCN(Cc3nccs3)C2)CC1 | inactive | 
